Laboratory results: PubChem BioAssay (NCI)
The panel holds about 83,000 compounds, 20% with a hit somewhere; the sample as a whole holds those more often.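 Values shown are percent growth following 48 h exposure of cells in 96-well plates to a single concentration of compound; below 10 was considered active.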 Values without a mark were called inactive. Activity calls are given as the source filed them.

Assays:
Assay in all cases: NCI-60 one-dose screen, 48 h (100 = growth as untreated, 0 = no growth, -100 = all killed)
Details in all cases: 10 µM unless noted
NCI-H23 lung = system: NCI-H23 lung
NCI-H226 lung = system: NCI-H226 lung
NCI-H322M lung = system: NCI-H322M lung
HOP-62 NSCLC = system: HOP-62 NSCLC
NCI-H460 lung = system: NCI-H460 lung
HOP-92 NSCLC = system: HOP-92 NSCLC
NCI-H522 lung = system: NCI-H522 lung
A549/ATCC NSCLC = system: A549/ATCC NSCLC
786-0 renal = system: 786-0 renal
COLO 205 colon = system: COLO 205 colon
DU-145 prostate = system: DU-145 prostate
K-562 leukemia = system: K-562 leukemia
MALME-3M melanoma = system: MALME-3M melanoma
MDA-MB-231 breast = system: MDA-MB-231 breast
RXF 393 renal = system: RXF 393 renal
SF-268 CNS = system: SF-268 CNS
SF-295 CNS = system: SF-295 CNS
SF-539 CNS = system: SF-539 CNS
UACC-257 melanoma = system: UACC-257 melanoma
M14 melanoma = system: M14 melanoma

Compound | growth (NCI-H23 lung) | growth (NCI-H226 lung) | growth (NCI-H322M lung) | growth (HOP-62 NSCLC) | growth (NCI-H460 lung) | growth (HOP-92 NSCLC) | growth (NCI-H522 lung) | growth (A549/ATCC NSCLC) | growth (786-0 renal) | growth (COLO 205 colon) | growth (DU-145 prostate) | growth (K-562 leukemia) | growth (MALME-3M melanoma) | growth (MDA-MB-231 breast) | growth (RXF 393 renal) | growth (SF-268 CNS) | growth (SF-295 CNS) | growth (SF-539 CNS) | growth (UACC-257 melanoma) | growth (M14 melanoma)
CN(C)S(=O)(=O)c1cccc(-c2nc3sc4c(c3c(=O)[nH]2)CCCC4)c1 | 44.1% | 54% | 27.2% | 42.7% | 7.27% (active) | 11.4% | 54.7% | 25.8% | -37.1% (active) | 64.6% | 54.5% | 37.9% | 17.2% | 34.8% | 10.7% | 64.9% | 24.7% | 23% | 75% | 48%
O=C1NC(=S)N[C@H]1CC(=O)n1cnc2ccccc21 | 92.3% | 93.6% | 105% | 93% | 104% | 96.1% | 98.4% | 105% | 102% | 111% | 109% | 114% | 98.2% | 101% | 99.7% | 100% | 100% | 99% | 116% | 96.8%
COc1cc(/C=C/C(=O)c2c(C)oc3nc[nH]c(=O)c23)cc(OC)c1OC | 68.9% | 92.1% | 85.8% | 101% | 83.7% | 96.4% | 47.7% | 81.6% | 94.3% | 95.4% | 64.8% | 45.2% | 88.1% | 86.7% | 66.3% | 81.3% | 104% | 95.7% | 73% | 75.3%
COc1cc2nc(N3CCCC3)nc(Nc3ccccc3)c2cc1OC | 2.6% (active) | 29.2% | 19.3% | 16.3% | -42.1% (active) | -25.9% (active) | -53% (active) | -39.8% (active) | -90.5% (active) | -84.1% (active) | 9.82% (active) | -11.6% (active) | -85.9% (active) | -69.4% (active) | -84.5% (active) | -0.197% (active) | -63.2% (active) | -87.4% (active) | -84.2% (active) | -70.7% (active)
CCOC(=O)n1cc(-c2nonc2-c2cn(C)c3ncccc23)c2ccccc21 | 79.2% | 58.7% | 87.3% | 87.8% | 64.2% | 66.1% | 71.1% | 82% | 88.8% | 93% | 97.1% | 40.6% | 84.4% | 63.8% | 81.7% | 82.2% | 82.8% | 92.3% | 98% | 90.1%
CC(=O)O[C@H]1CC[C@]2(C)[C@H]3CC=C4[C@@H]5CC(C)(C)CC[C@]5(C(=O)NCCNCCNCCN)CC[C@@]4(C)[C@]3(C)CC[C@H]2C1(C)C | 86.5% | 91.4% | 95.2% | 87.5% | -56.3% (active) | 61.9% | 54.3% | 43% | -56.3% (active) | -93.1% (active) | 17% | -11.3% (active) | 73.5% | -42.9% (active) | 65.4% | 87.1% | 102% | 86.2% | 93.1% | 23.8%
COc1cccc(C2=NN3C(C2)c2cc(Br)cc(OC)c2OC32CCN(Cc3ccccc3)CC2)c1 (stereo not given) | 95.7% | 85.3% | 103% | 105% | 101% | 111% | 96.2% | 102% | 104% | 107% | 105% | 105% | 99.7% | 109% | 115% | 94.5% | 101% | 105% | 104% | 107%
CC[C@H]1OC(=O)[C@H](C)[C@@H](O[C@H]2C[C@@](C)(OC)[C@@H](O)[C@H](C)O2)[C@H](C)[C@@H](O[C@@H]2O[C@H](C)C[C@H](N(C)C)[C@H]2O)[C@](C)(O)C[C@H](C)CN(C)[C@H](C)[C@@H](O)[C@]1(C)O | 93.7% | 103% | 104% | 97.7% | 102% | 67.5% | 104% | 104% | 91.7% | 45.6% | 109% | 108% | 92% | 55.2% | 85.5% | 99.1% | 108% | 102% | 124% | 96.4%
N#C/C(=C\c1ccc(-c2cc(C(F)(F)F)ccc2Cl)o1)c1nc(-c2ccco2)cs1 | 93.7% | 96.2% | 103% | 96.1% | 102% | 101% | 85.3% | 108% | 104% | 119% | 108% | 89.3% | 106% | 93.1% | 112% | 99.7% | 101% | 99.3% | 112% | 99.4%
CCOC(=O)c1csc(NC(=O)COc2cccc(/C=C3\CSc4ccccc4C3=O)c2)n1 | 9.12% (active) | 98.1% | 97.1% | 80.1% | 98.4% | -79.1% (active) | -39.2% (active) | 97.2% | 87.1% | 87.9% | 87.1% | -64.3% (active) | -52.6% (active) | 59.2% | 64.9% | -37.2% (active) | 93.7% | -89.1% (active) | 84.5% | -58.5% (active)
COc1cc2c(cc1-c1c(C)noc1C)ncc1nc(-c3ccccn3)n([C@H](C)COC(F)F)c12 | 61.1% | 57.8% | 51.4% | 40.9% | 57.7% | 26.7% | 29.3% | 39% | 50.4% | 29.8% | 64.2% | 32.8% | 70.1% | 41.2% | 60.8% | 70.9% | 60.4% | 41.7% | 44.4% | 49.5%
C=C(C)C1CC(O)C2(C)CCCC3C2C1CC(C)C3(C)CC/C(C)=C/C(O)C1CCC(=O)c2c(OC)cc(OC)cc21 (stereo not given) | 48.9% | 71.2% | 78.9% | 46.7% | 14.7% | 58.5% | 53.6% | 30.8% | 58% | 40.8% | 43.3% | 22% | 52% | 48.6% | 52.7% | 44.5% | 41.4% | 50.8% | 12.6% | 72.7%
CCc1nnc(CNc2ccc(Cl)cc2)o1 | 105% | 93.2% | 92% | 111% | 100% | 102% | 89.9% | 94.4% | 97.4% | 106% | 108% | 86.3% | 95.6% | 94.4% | 113% | 96.4% | 102% | 97% | 103% | 95.1%
COc1ccc(-c2nc3ccc(-c4nc5ccc(N6CCN(c7ccncc7)CC6)cc5[nH]4)cc3[nH]2)cc1OC | 36.9% | 46% | 81.2% | 61% | 83.5% | 57.8% | -58% (active) | 80.7% | 76.4% | 13.3% | 42.7% | 29.5% | -25% (active) | 63% | 85.1% | 38.4% | 49.8% | 42.5% | 11.6% | 13.6%
C#Cc1cccc(NC(=O)c2ccccc2NC(=O)C=C)c1 | 97.1% [8.25 µM] | 97.6% [8.25 µM] | 101% [8.25 µM] | 92.9% [8.25 µM] | 103% [8.25 µM] | 92.8% [8.25 µM] | 80.5% [8.25 µM] | 98.1% [8.25 µM] | 89.9% [8.25 µM] | 109% [8.25 µM] | 95.6% [8.25 µM] | 98.8% [8.25 µM] | 102% [8.25 µM] | 102% [8.25 µM] | 120% [8.25 µM] | 95.6% [8.25 µM] | 105% [8.25 µM] | 92% [8.25 µM] | 104% [8.25 µM] | 103% [8.25 µM]
